Measurements from the supplement of paper PMC10849652.
The full data set covers some 7,900 targets. This sample favours those with a hit. About 0.6% of all pairs of compound and target were hits.

How the values were obtained:
Assay in all cases: log2 fold change, soluble protein after heating vs DMSO (PISA); higher = thermal stabilisation; K562 cells, 10 uM, 30 min; active = over 0.2 and 3.5 SD of the protein, either way, in both replicates (recomputed)
[1] = compound: CC1=C(C=C(C=C1)NC(=O)C2=CC(=CC=C2)C(C)(C)C#N)NC3=CC4=C(C=C3)N=CN(C4=O)C
Summary of the method: (§1)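 For each measurement, 10 μM compound was applied for 30 min to K562 cells at 2×10^6 cells/mL. Aliquots were heated for 3 min across 48°C-58°C, pooled, and extracted in PBS with 0.5% NP-40 at 4°C; the supernatant after 21,000xg for 90 min was soluble protein. This was quantified by TMTpro 16plex LC-MS/MS with channel sums equalised, and thermal stability was reported relative to control samples from duplicates, on a log2 fold-change scale.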

[2] = compound: CC1=C(C=C(C=C1)NC(=O)C2=CC(=CC=C2)N(C)C)NC(=O)C3=CC=C(C=C3)O
Summary of the method: as §1

[3] = compound: CC1=CC=C(C=C1)SC2=C3C=C(SC3=CN=C2)C(=O)N
Summary of the method: as §1

[4] = compound: CC1=NC(=CC=C1)C2=C(N=C(N2)C(C)(C)C)C3=CC4=NC=CN=C4C=C3
Summary of the method: as §1

Nexturastat A = compound: CCCCN(Cc1ccc(C(=O)NO)cc1)C(=O)Nc1ccccc1 [Nexturastat A]
Summary of the method: as §1

vemurafenib = compound: CCCS(=O)(=O)Nc1ccc(F)c(C(=O)c2c[nH]c3ncc(-c4ccc(Cl)cc4)cc23)c1F [vemurafenib]
Summary of the method: as §1

[5] = compound: CCCS(=O)(=O)Nc1ccc(F)c(C(=O)c2c[nH]c3ncc(Cl)cc23)c1F
Summary of the method: as §1

[6] = compound: CCCc1cc(C)[nH]c(=O)c1CNC(=O)c1cc(-c2ccnc(N3CCN(C)CC3)c2)cc2c1cnn2C(C)C
Summary of the method: as §1

givinostat = compound: CCN(CC)Cc1ccc2cc(COC(=O)Nc3ccc(C(=O)NO)cc3)ccc2c1 [givinostat]
Summary of the method: as §1

barasertib = compound: CCN(CCCOc1ccc2c(Nc3cc(CC(=O)Nc4cccc(F)c4)[nH]n3)ncnc2c1)CCOP(=O)(O)O [barasertib]
Summary of the method: as §1

Measured: log2 fold change

NMRAL1 (UniProt Q9HBL8)
Chain of UniProt Q9HBL8 (Q9HBL8 whole entry, looked up): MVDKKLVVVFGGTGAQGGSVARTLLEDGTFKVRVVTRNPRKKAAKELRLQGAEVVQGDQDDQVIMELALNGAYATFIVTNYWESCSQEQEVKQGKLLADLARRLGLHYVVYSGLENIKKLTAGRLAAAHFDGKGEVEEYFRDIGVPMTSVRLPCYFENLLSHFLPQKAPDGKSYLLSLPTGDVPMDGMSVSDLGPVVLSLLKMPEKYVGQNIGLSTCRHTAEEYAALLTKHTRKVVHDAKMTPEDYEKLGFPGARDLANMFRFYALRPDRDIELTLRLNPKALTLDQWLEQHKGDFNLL
inactive: [2] 0.029 | [3] 0.025 | [4] -0.151 | Nexturastat A -0.138 | vemurafenib 0.003 | [5] -0.074 | [6] 0.234 | givinostat 0.027 | barasertib -0.021
active: [1] 1.01

MRPS25 (UniProt P82663)
inactive: [1] 0.033 | [2] -0.009 | [3] 0.085 | [4] 0.078 | Nexturastat A 0.012 | vemurafenib -0.089 | [5] 0.078 | [6] -0.082 | givinostat 0.049 | barasertib -0.02

PACS1 (UniProt Q6VY07)
inactive: [1] -0.001 | [2] -0.031 | [3] -0.021 | [4] 0.087 | Nexturastat A 0.023 | vemurafenib 0.021 | [5] 0.023 | [6] 0.092 | givinostat 0.004 | barasertib 0.039

MRPS10 (UniProt P82664)
inactive: [1] 0.018 | [2] 0 | [3] 0 | [4] -0.03 | Nexturastat A 0.097 | vemurafenib -0.002 | [5] 0.006 | [6] -0.046 | givinostat 0.063 | barasertib -0.051

OPA1 isoform 2 (UniProt O60313)
inactive: [1] 0.01 | [2] -0.064 | [3] 0.027 | [4] -0.003 | Nexturastat A -0.018 | vemurafenib -0.001 | [5] 0.095 | [6] -0.002 | givinostat 0.052 | barasertib 0.045

MTHFD1 (UniProt P11586)
inactive: [1] 0.052 | [2] -0.026 | [3] 0.003 | [4] 0.042 | Nexturastat A -0.046 | vemurafenib 0.06 | [5] 0.046 | [6] -0.013 | givinostat 0.048 | barasertib 0.038

NR2C2AP isoform 2 (UniProt Q86WQ0)
inactive: [1] -0.053 | [2] -0.068 | [3] -0.007 | [4] 0.082 | Nexturastat A -0.101 | vemurafenib -0.026 | [5] 0.066 | [6] -0.085 | givinostat -0.035 | barasertib -0.002

NMD3 (UniProt Q96D46)
inactive: [1] 0.03 | [2] -0.061 | [3] -0.009 | [4] 0.067 | Nexturastat A -0.079 | vemurafenib 0.077 | [5] 0.03 | [6] -0.004 | givinostat -0.024 | barasertib 0.015

MSH3 (UniProt P20585)
inactive: [1] 0.029 | [2] -0.033 | [3] 0.021 | [4] -0.101 | Nexturastat A -0.015 | vemurafenib 0.019 | [5] 0.053 | [6] -0.013 | givinostat 0.002 | barasertib -0.001

NUCKS1 (UniProt Q9H1E3)
inactive: [1] -0.036 | [2] 0.065 | [3] -0.014 | [4] 0.044 | Nexturastat A -0.061 | vemurafenib 0.017 | [5] -0.061 | [6] -0.076 | givinostat -0.004 | barasertib 0.008

NECTIN2 (UniProt Q92692)
Chain of UniProt Q92692 (Q92692 whole entry, looked up): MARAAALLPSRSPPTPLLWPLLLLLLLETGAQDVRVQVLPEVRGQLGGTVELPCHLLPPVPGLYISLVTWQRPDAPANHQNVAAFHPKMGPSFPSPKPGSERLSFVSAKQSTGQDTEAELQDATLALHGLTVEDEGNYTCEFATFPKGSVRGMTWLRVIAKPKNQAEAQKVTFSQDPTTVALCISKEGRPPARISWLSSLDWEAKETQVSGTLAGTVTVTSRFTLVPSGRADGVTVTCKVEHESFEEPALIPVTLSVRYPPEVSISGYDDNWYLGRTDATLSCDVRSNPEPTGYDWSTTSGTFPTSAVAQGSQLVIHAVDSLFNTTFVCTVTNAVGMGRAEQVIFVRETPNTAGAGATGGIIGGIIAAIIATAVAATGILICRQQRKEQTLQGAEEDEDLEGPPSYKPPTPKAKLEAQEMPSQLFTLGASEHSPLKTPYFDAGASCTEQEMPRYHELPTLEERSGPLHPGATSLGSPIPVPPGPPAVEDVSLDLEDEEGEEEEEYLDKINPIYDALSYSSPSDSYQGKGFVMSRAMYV
inactive: [1] -0.006 | [2] -0.026 | [3] 0.037 | [4] -0.049 | Nexturastat A -0.117 | vemurafenib 0.016 | [5] 0.019 | [6] 0.005 | givinostat -0.025 | barasertib -0.024

OXSR1 (UniProt O95747)
inactive: [1] 0.019 | [2] -0.11 | [3] 0.014 | [4] 0.004 | Nexturastat A -0.021 | vemurafenib 0.037 | [5] 0.038 | [6] 0.007 | givinostat 0.055 | barasertib 0.035

NAT14 (UniProt Q8WUY8)
Chain of UniProt Q8WUY8 (Q8WUY8 whole entry, looked up): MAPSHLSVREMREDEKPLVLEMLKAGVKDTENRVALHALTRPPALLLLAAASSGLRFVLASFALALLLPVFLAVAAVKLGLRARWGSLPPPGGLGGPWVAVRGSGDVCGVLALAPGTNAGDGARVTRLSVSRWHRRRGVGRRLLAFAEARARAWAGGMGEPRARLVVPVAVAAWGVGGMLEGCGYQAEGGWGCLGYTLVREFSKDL
inactive: [1] 0.012 | [2] -0.054 | [3] 0.011 | [4] 0.031 | Nexturastat A 0.227 | vemurafenib 0.054 | [5] -0.051 | [6] -0.103 | givinostat -0.043 | barasertib 0.027

NUMA1 (UniProt Q14980)
Chain of UniProt Q14980 (Q14980 whole entry, looked up): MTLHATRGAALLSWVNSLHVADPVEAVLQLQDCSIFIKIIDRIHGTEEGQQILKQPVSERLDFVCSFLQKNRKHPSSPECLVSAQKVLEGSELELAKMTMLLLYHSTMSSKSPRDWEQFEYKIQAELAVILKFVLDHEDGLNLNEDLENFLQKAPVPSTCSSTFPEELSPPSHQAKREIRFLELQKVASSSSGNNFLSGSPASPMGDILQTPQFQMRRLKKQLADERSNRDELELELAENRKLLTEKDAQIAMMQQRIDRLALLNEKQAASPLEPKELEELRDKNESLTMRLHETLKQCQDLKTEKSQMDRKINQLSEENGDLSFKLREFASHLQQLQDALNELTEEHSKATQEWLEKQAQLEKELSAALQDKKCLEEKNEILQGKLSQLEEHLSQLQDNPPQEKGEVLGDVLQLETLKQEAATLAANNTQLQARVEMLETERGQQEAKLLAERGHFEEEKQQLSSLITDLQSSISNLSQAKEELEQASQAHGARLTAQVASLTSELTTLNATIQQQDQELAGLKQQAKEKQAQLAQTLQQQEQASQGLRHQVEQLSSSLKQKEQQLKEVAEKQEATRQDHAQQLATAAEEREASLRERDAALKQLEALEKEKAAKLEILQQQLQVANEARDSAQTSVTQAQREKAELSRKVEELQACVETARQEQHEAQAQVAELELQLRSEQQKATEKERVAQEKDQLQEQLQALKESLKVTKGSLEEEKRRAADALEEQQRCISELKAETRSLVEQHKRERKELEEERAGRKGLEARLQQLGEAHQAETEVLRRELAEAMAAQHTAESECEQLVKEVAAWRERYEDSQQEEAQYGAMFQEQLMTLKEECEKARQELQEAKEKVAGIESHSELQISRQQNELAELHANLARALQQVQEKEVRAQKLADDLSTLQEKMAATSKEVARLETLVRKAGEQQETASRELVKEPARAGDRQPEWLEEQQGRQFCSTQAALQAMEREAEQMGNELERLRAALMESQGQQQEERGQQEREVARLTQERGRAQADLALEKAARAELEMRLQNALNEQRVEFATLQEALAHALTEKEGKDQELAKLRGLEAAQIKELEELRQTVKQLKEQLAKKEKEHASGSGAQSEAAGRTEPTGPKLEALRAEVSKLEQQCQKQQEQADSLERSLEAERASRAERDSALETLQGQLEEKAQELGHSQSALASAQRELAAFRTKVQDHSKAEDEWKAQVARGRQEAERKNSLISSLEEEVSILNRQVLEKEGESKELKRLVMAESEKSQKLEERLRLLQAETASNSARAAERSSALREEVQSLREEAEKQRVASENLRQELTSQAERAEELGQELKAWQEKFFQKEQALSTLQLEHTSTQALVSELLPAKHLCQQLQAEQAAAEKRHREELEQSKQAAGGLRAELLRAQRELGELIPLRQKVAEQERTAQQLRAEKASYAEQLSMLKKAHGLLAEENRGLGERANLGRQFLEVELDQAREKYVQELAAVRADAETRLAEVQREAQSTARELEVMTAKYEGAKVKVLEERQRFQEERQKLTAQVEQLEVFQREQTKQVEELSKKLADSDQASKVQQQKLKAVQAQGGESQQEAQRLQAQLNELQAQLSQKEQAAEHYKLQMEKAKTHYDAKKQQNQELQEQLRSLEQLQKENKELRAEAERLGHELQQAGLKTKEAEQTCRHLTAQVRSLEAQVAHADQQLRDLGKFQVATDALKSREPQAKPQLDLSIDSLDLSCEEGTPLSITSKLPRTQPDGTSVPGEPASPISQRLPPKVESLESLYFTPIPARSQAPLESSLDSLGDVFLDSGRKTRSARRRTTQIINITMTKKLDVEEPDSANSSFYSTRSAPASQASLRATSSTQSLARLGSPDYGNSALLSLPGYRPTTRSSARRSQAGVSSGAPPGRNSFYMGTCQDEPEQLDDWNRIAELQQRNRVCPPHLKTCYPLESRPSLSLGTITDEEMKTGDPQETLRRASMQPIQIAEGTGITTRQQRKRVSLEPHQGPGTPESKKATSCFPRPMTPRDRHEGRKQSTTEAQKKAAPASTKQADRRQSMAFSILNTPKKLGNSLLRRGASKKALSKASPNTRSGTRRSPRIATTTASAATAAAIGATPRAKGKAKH
inactive: [1] 0.03 | [2] -0.029 | [3] -0.009 | [4] -0.073 | Nexturastat A 0.262 | vemurafenib 0.02 | [5] 0.005 | [6] 0.132 | givinostat 0.092 | barasertib 0.005

NBN (UniProt O60934)
inactive: [1] 0.017 | [2] -0.008 | [3] -0.01 | [4] 0.014 | Nexturastat A -0.03 | vemurafenib 0.081 | [5] 0.047 | [6] 0.04 | givinostat 0.054 | barasertib 0.022

MSTO1 (UniProt Q9BUK6)
Chain of UniProt Q9BUK6 (Q9BUK6 whole entry, looked up): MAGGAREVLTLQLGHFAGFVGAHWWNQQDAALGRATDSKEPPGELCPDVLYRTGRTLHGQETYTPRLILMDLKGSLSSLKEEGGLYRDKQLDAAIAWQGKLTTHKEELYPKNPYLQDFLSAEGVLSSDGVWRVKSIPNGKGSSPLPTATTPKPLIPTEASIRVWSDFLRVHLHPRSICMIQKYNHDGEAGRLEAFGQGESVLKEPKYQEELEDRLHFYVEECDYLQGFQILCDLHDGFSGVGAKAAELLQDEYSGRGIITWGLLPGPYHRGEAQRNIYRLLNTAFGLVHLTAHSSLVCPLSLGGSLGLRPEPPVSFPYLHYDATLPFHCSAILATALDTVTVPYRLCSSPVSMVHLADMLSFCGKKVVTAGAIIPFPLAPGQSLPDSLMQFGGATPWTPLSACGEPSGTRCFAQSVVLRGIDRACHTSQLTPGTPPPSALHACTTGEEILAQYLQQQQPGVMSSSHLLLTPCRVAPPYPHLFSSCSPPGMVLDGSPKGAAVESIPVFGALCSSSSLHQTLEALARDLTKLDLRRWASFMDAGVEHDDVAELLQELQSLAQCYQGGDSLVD
inactive: [1] -0.032 | [2] -0.052 | [3] -0.02 | [4] 0.024 | Nexturastat A -0.118 | vemurafenib 0.052 | [5] 0.018 | [6] -0.012 | givinostat 0.011 | barasertib 0.037

NA, A0A096LPI6
inactive: [1] -0.018 | [2] 0.032 | [3] 0.051 | [4] 0.039 | Nexturastat A -0.093 | vemurafenib 0.008 | [5] 0.052 | [6] -0.033 | givinostat -0.055 | barasertib -0.003

MITD1 (UniProt Q8WV92)
inactive: [1] -0.124 | [2] 0.072 | [3] -0.043 | [4] -0.043 | Nexturastat A -0.026 | vemurafenib 0.069 | [5] 0 | [6] -0.093 | givinostat -0.047 | barasertib 0.042

MRPS2 (UniProt Q9Y399)
inactive: [1] 0.075 | [2] -0.049 | [3] -0.018 | [4] 0.029 | Nexturastat A 0.049 | vemurafenib 0.126 | [5] 0.041 | [6] -0.084 | givinostat -0.044 | barasertib -0.031

NRDC isoform 2 (UniProt O43847)
inactive: [1] 0.001 | [2] -0.053 | [3] 0.01 | [4] 0.03 | Nexturastat A 0 | vemurafenib 0.047 | [5] 0.051 | [6] 0.021 | givinostat 0.017 | barasertib 0.037

NDUFS4 (UniProt O43181)
inactive: [1] 0.03 | [2] 0.024 | [3] -0.069 | [4] -0.033 | Nexturastat A 0.032 | vemurafenib -0.061 | [5] -0.06 | [6] -0.033 | givinostat -0.083 | barasertib -0.062

NRF1 isoform 4 (UniProt Q16656)
Chain of UniProt Q16656 (Q16656 whole entry, looked up): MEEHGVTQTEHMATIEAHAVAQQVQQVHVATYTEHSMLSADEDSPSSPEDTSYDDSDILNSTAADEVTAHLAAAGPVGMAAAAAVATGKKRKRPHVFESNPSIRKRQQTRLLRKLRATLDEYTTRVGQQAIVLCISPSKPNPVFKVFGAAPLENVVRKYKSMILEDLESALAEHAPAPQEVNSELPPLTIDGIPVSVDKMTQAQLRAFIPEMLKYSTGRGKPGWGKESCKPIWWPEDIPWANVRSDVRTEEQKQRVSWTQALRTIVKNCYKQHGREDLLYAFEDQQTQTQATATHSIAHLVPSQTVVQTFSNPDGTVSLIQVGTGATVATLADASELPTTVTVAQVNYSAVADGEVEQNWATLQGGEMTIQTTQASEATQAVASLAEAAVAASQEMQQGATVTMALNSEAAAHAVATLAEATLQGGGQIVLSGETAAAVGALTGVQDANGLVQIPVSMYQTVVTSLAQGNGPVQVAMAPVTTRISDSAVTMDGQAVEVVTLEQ
inactive: [1] 0.002 | [2] 0.03 | [3] -0.015 | [4] 0.051 | Nexturastat A -0.316 | vemurafenib 0.004 | [5] 0.081 | [6] -0.007 | givinostat 0.042 | barasertib 0.034

NIPSNAP2 (UniProt O75323)
inactive: [1] 0.06 | [2] -0.044 | [3] 0.055 | [4] 0 | Nexturastat A -0.072 | vemurafenib 0.06 | [5] 0.029 | [6] 0.007 | givinostat -0.081 | barasertib 0.019

MORF4L2 (UniProt Q15014)
inactive: [1] -0.004 | [2] -0.061 | [3] -0.015 | [4] -0.083 | Nexturastat A 0.129 | vemurafenib 0.009 | [5] 0.036 | [6] 0.038 | givinostat -0.007 | barasertib -0.03

NIBAN1 (UniProt Q9BZQ8)
inactive: [1] 0.05 | [2] -0.036 | [3] 0.102 | [4] 0.01 | Nexturastat A 0.077 | vemurafenib 0.046 | [5] 0.083 | [6] 0.039 | givinostat 0.05 | barasertib 0.063

NOLC1 isoform 2 (UniProt Q14978)
Chain of UniProt Q14978 (Q14978 whole entry, looked up): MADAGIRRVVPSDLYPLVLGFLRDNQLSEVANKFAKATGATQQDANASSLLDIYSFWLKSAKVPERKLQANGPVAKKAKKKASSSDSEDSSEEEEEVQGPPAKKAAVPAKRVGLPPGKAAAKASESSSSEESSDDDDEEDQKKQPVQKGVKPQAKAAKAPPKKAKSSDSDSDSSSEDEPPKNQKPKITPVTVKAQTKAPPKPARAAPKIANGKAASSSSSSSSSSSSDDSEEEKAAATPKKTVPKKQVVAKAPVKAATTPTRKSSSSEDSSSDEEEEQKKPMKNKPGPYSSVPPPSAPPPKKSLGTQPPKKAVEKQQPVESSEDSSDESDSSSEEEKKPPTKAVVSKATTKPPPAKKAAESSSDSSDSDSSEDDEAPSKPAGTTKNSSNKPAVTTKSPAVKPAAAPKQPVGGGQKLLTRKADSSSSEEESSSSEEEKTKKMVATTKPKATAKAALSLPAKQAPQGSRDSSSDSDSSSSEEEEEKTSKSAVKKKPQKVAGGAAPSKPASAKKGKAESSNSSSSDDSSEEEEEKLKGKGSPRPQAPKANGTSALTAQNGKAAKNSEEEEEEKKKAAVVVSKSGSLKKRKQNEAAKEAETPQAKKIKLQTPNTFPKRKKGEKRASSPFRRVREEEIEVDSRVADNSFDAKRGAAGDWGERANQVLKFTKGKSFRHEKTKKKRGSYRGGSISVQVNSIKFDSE
inactive: [1] -0.074 | [2] -0.004 | [3] -0.082 | [4] -0.051 | Nexturastat A 0.018 | vemurafenib -0.088 | [5] -0.032 | [6] 0.104 | givinostat 0.143 | barasertib -0.033

MRPS31 (UniProt Q92665)
inactive: [1] -0.015 | [2] -0.012 | [3] -0.041 | [4] -0.017 | Nexturastat A 0.111 | vemurafenib -0.041 | [5] 0.054 | [6] -0.012 | givinostat 0.009 | barasertib -0.007

PAFAH1B3 (UniProt Q15102)
inactive: [1] 0 | [2] -0.096 | [3] 0.098 | [4] 0.03 | Nexturastat A 0.019 | vemurafenib -0.014 | [5] -0.012 | [6] 0.005 | givinostat -0.022 | barasertib 0.035

MKNK1 (UniProt Q9BUB5)
inactive: [1] -0.008 | [2] -0.051 | [3] 0.03 | [4] 0.115 | Nexturastat A -0.094 | vemurafenib 0.021 | [5] 0.035 | [6] 0.022 | givinostat 0.012 | barasertib 0.033

MRPL50 (UniProt Q8N5N7)
inactive: [1] -0.09 | [2] -0.04 | [3] 0.175 | [4] -0.031 | Nexturastat A 0.208 | vemurafenib 0.034 | [5] 0.244 | [6] -0.058 | givinostat 0.05 | barasertib -0.057
